# GLS inh – qHTS for Inhibitors of Glutaminase (GLS); GLS enzymatic activity, qHTS titration; Potency, µM (series often up to 45.5 µM), actives largely listed as inhibitors; 410,000 tested, 0.21% active
# Target sequence (O94925 whole entry, looked up): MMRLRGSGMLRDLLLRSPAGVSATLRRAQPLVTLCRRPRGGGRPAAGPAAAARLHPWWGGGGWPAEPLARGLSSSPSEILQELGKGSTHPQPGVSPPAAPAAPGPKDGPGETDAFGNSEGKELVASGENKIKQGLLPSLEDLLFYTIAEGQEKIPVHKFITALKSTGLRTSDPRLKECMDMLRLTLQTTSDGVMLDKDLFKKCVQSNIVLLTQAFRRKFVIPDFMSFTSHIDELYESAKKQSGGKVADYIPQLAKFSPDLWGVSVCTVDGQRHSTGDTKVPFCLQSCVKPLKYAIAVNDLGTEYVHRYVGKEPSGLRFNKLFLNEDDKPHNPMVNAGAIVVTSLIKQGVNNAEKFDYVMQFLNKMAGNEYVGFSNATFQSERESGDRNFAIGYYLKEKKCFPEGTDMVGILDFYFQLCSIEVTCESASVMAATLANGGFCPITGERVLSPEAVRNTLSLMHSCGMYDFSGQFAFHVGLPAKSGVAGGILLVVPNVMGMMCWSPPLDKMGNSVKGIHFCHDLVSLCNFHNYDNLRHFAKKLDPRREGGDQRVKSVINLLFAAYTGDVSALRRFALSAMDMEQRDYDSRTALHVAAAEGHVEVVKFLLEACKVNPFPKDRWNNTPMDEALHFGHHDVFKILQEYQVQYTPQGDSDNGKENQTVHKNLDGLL
#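 hKGA; 45 mM KH2PO4 pH 8.2 + 0.02% Tween-20; cpd via pin tool; 1 mM Gln soln; GluOx/HRP/Amplex Red; RT 30 min; fluor. t0 & final.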
# p53 reactivator – qHTS assay for re-activators of p53 using a Luc reporter | H1299 p53-A138V BP100-luciferase reporter, luminescence, 24 h | Potency, µM (top dose mostly 92.2 µM), most hits filed as activators | 320,000 tested, 0.063% active; note: nearly all actives have a fitted effect of over 45% in size
#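 p53-null H1299 cells stably carrying temperature-sensitive p53-A138V and a BP100-luciferase reporter were pinned with compounds (4-point, 1:5 series) and held 24 hrs at 37 deg C. Luminescence was read 10 min after detection reagent.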
# Tb PFK inh-1 – qHTS Assay to Find Inhibitors of T. brucei phosphofructokinase; T. brucei PFK, ADP-Glo luminescence; Potency, µM (titrated, usually from 57.5 µM), usual class: inhibitors; 330,000 tested, 0.17% active; AID 485367, 2010; note: nearly all actives have a fitted effect of over 60% in size
#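 Compounds were pin-transferred as a titration series up to 57 uM into substrate buffer (0.5 mM F6P, 0.1 mM ATP, pH 8.0), then 1.25 nM PFK was added and reactions ran 45 min before ADP-Glo detection.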
# USP2a inh – qHTS Assay for Inhibitors of Ubiquitin-specific Protease USP2a Using CHOP2 as the Reporter; USP2 core, Ub-CHOP2 coupled fluorogenic reporter, 485/531; Potency, µM (highest dose often 38.3 µM), actives largely listed as inhibitors; 330,000 tested, 0.01% active
#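 USP2 core (10nM final) preincubated 30min RT with compound in 20mM Tris-HCl pH 8.0, 2mM CaCl2, 2mM beta-mercaptoethanol, 0.05% CHAPS; 25nM Ub-CHOP2 plus 25nM reporter substrate added, fluorescence (Ex485/Em531) read after 60min.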
# Tb PFK KinaseGlo – Tb PFK orthogonal confirmatory assay using ATP depletion (Kinase-Glo Plus) as an alternative measure of Tb PFK activity: Hit Validation; shares compounds with Tb PFK inh-1; Tb PFK enzyme, ATP depletion, Kinase-Glo Plus luminescence; Potency, µM (doses to about 57.5 µM); 1,100 tested, 47% active; AID 504636, 2011; calls by dose curve; note: nearly all actives have a fitted effect of over 60% in size
# Tb PFK inh-2 – Inhibitors of T. brucei phosphofructokinase: Hit Validation | shares compounds with Tb PFK inh-1 | purified T. brucei PFK, ADP-Glo luminescence, 45 min | Potency, µM (doses to about 57.5 µM), hits mostly inhibitors | 1,100 tested, 41% active | AID 504637, 2011; note: nearly all actives have a fitted effect of over 60% in size
# A number is an active result; n = inactive; u = inconclusive; x = no result shown. Shown are actives, neighbours in structure and some others; about 0.39% of the full set was active somewhere. Unless noted, calls come from the whole dose curve; as a rule, active = well fitted curve in the direction sought with a large enough effect; inconclusive = small, poorly fitted or top-dose-only effect, or another doubt; inactive = no such curve, though single readings can be large; an effect the other way counts as inactive or inconclusive.
SMILES,GLS inh,p53 reactivator,Tb PFK inh-1,USP2a inh,Tb PFK KinaseGlo,Tb PFK inh-2
N#C/C(C(=O)Nc1ccc(Cl)cc1)=C(/S)Nc1ccccc1,n,n,9.5µM,n,15µM,u
O=c1[nH]c2ccccc2c(=O)n1-c1cccc(Cl)c1,n,n,n,n,x,x
CC1(C)CSC(Nc2ccc(F)c(Cl)c2)=N1,n,n,n,n,x,x
C=CC[C@@H](CC/C=C/C=C/CC/C=C\[C@@H]1CSC([C@@H]2C[C@@H]2C)=N1)OC,n,u,n,n,x,x
O=c1[nH]c2ccccc2n1C1CCN(C(c2cc3ccccc3o2)c2nnnn2Cc2ccccc2)CC1 (stereo not given),n,x,x,x,x,x
COc1cc(CC(C)N)cc(OC)c1OC (stereo not given),n,x,x,x,x,x
O=C(COC(=O)c1ccc(Cl)c(S(=O)(=O)N2CCOCC2)c1)Nc1ccc2[nH]c(=O)[nH]c2c1,n,n,u,n,u,u
CC1(C)OC(=O)C(=Cc2ccc(-c3ccc(S(N)(=O)=O)cc3)o2)C(=O)O1,n,n,u,n,n,u
COC(=O)\C(C(C)=O)=C(/C=C/C=C/C=C/N(C)C)N(C)C,11.2µM,n,u,n,u,u
FC(F)(F)c1cccc(NC2=NCCCS2)c1,n,x,n,n,x,x
CC(C)(CS(=O)(=O)[O-])NC(=O)CC[N+](C)(C)CCO,n,n,0.67µM,n,0.24µM,0.43µM
FC(F)(F)c1cccc(NC(=S)Nc2ccc(Cl)c(Cl)c2)c1,n,n,9.5µM,n,u,u
Nc1nnc(Cc2cccc(Br)c2)s1,n,n,u,n,21µM,30µM
O=C(COc1ccccc1[N+](=O)[O-])N/N=C/c1ccc(O)c([N+](=O)[O-])c1,n,n,u,n,n,u
CCc1nnc(NC(=O)CSc2ccc(-c3ccco3)nn2)s1,n,n,u,n,x,x
Cc1ccc(-c2nnn3c2nc(NCCc2ccc(S(N)(=O)=O)cc2)c2ccccc23)cc1,n,n,u,n,u,u
Cc1ccc(N=Nc2cc(C)ccc2N)cc1,n,u,n,n,x,x
Cc1cc(C)c2c(=O)n(CC(=O)NCCCN3CCOCC3)sc2n1,n,n,8.49µM,n,u,10.7µM
O=C1NCN(c2ccccc2)C12CCN(C(c1ccccc1)c1nnnn1C1CCCC1)CC2 (stereo not given),n,x,x,x,x,x
COc1ccccc1OCc1nnc(SCC(=O)NCc2ccco2)n1Cc1ccco1,n,n,u,n,7.6µM,7.6µM
Cc1cc(NC(=O)c2cccn(Cc3cccc(Cl)c3)c2=O)no1,n,x,x,x,x,x
O=C(O)C1CCCCC1C(=O)Nc1cccc(Br)c1 (stereo not given),n,n,17µM,n,12µM,27µM
NC(=O)c1c(-c2cccs2)csc1N,n,n,u,n,n,u
CC(=O)N1CCN(c2ccc(NC(=O)c3ccc(Cl)c([N+](=O)[O-])c3)cc2)CC1,n,n,u,n,u,30.1µM
Cc1cc(C)nc(/N=C(\N)c2c(O)[nH]c(=O)[nH]c2=O)n1,x,u,u,n,u,n
SMILES,GLS inh,p53 reactivator,Tb PFK inh-1,USP2a inh,Tb PFK KinaseGlo,Tb PFK inh-2
S=C(NCc1ccccc1)N1CCN(c2cccc(Cl)c2)CC1,n,n,27µM,n,24µM,27µM
[S]=[Sb][S][Sb]=[S],n,x,x,x,x,x
c1cc(SSc2ccncc2)ccn1,u,n,24µM,n,17µM,u
CCCCc1ccc(-n2nnnc2SCC(=O)Nc2cc(OC)c([N+](=O)[O-])cc2C)cc1,n,n,u,n,n,n
O=c1[nH]c(O)c(N=Nc2cccc(S(=O)(=O)N3CCOCC3)c2)c(=O)[nH]1,n,n,n,n,x,x
O=C(OCc1ccc(Cl)c(Cl)c1)c1cnccn1,n,n,u,n,24µM,27µM
O=C(NCc1ccc(Cl)c(Cl)c1)c1ccc2c(c1)OCO2,n,n,24µM,n,7.6µM,8.5µM
Cc1ccc(Cn2cc(C=O)c3ccccc32)cc1,n,n,n,n,x,x
Cc1nnc(NC(=O)c2cccn(Cc3cccc([N+](=O)[O-])c3)c2=O)s1,n,x,x,x,x,x
Cc1ccc(-n2c(/C=C/c3cc(Br)cs3)nc3ccccc3c2=O)cc1C,n,x,x,x,x,x
Clc1ccc(CSc2nnc([C@@H]3CCCN3)o2)cc1Cl,n,n,30µM,n,12µM,27µM
O=C(COc1ccc(S(=O)(=O)N2CCCCC2)cc1)N1CCN(Cc2ccccc2)CC1,n,n,n,n,x,x
O=C(Nc1ccc(Br)cc1)c1cc(Br)cc(Br)c1O,n,x,x,x,x,x
Cc1cc(=O)[nH]c(Nc2ccc(Cl)cc2)n1,n,n,21µM,n,8.5µM,19µM
COc1cc(O)c2c(c1)/C=C/C[C@H](O)[C@H](O)C(=O)CCC[C@H](C)OC2=O,n,x,x,x,x,x
Clc1ccc(CSC2=NCCCN2)cc1Cl,n,n,5.4µM,n,11µM,21µM
O=C(NCc1ccccc1)Oc1cccc(Cl)c1,n,u,n,n,x,x
Cc1ccc(NC(=O)Cn2sc3nc(C)cc(C)c3c2=O)c(Cl)c1,n,n,10.7µM,n,u,6.01µM
NN1C(=O)/C(=C2/Sc3ccccc3N2CCCS(=O)(=O)O)SC1=S,n,x,30µM,n,19µM,u
O=C1OC(c2cccs2)=N/C1=C/c1ccc(-c2cccc(C(=O)O)c2)o1,n,n,u,n,u,u
CN(C(=O)Oc1ccc([N+](=O)[O-])cc1)c1ccccc1,n,n,n,n,x,x
CCN(CC)C(=O)c1ccc(NC(=O)CSc2nnnn2-c2cc(OC)ccc2OC)cc1,n,n,n,n,x,x
COc1cc(C[C@H](C)N)c(OC)cc1C,n,x,x,x,x,x
S=C(NCCCN1CCOCC1)N1CCN(c2cccc(Cl)c2)CC1,n,n,u,n,21µM,27µM
CC(C)[C@@]1(NC(=O)[C@H]2CC3c4cccc5[nH]cc(c45)C[C@H]3N(C)C2)O[C@@]2(O)C3CCCN3C(=O)[C@@H](Cc3ccccc3)N2C1=O (stereo not given in full),n,x,x,x,x,x
Oc1ccc(N=Nc2ccccc2-c2nn[nH]n2)c(O)c1,n,n,u,n,n,u
O=c1c2ccccc2nc(Cc2ccccc2)n1-c1ccccc1,n,x,n,n,x,x

# Screening data deposited in PubChem BioAssay by National Center for Advancing Translational Sciences (NCATS).
